Test results taken from PubChem BioAssay (Tox21).
Where “and” joins values, the source holds several entries; their conditions need not be identical. Equal values may be shown once. Records with an inconclusive call do not appear. Calls of active or inactive are those of the source. The call rests on the fitted dose curve; in most records, active means well fitted cell-killing curve with a large enough effect in the repeat runs; inconclusive means weak or mixed curves; inactive means no such curve, though single readings can be large or run the other way.

Experiment: qHTS assay for identifying genotoxic compounds that show differential cytotoxicity against isogenic chicken DT40 cell lines with known DNA damage response pathways - Rad54/Ku70 mutant cell line (AID 743015); further: nearly all actives have a fitted effect of over 60% in size
Settings: DT40 Rad54/Ku70 mutant viability, CellTiter-Glo, 40 h; series mostly up to 66.8 µM
Potency means the concentration at half of the fitted maximal effect.

Compound	Potency
CC(C)N1C(=O)N(c2ccccc2)CSC1=NC(C)(C)C	24.3 µM (active)
Clc1ccc(C(c2ccccc2Cl)C(Cl)(Cl)Cl)cc1 (centres undefined)	28.4 µM (active)
OC(c1ccc(Cl)cc1)(c1ccc(Cl)cc1)C(Cl)(Cl)Cl	48.6 µM (active)
CC(=O)/C=C/c1ccc2c(c1)OCO2	61.4 µM (active)
CCCSP(=O)(OCC)SCCC	39.9 µM (active)
Oc1ccc(C2(c3ccc(O)cc3)c3ccccc3-c3ccccc32)cc1	54.5 µM (active)
Oc1ccc2ccc3cccc4ccc1c2c34	30.6 µM (active)
CC(C)(C)c1cc([N+](=O)[O-])cc(C(C)(C)C)c1O	7.7 µM (active)
CCc1nn(C)c(C(=O)NCc2ccc(C(C)(C)C)cc2)c1Cl	0.0545 µM (active)
CCOP(=O)(NC(C)C)Oc1ccc(SC)c(C)c1 (centres undefined)	40.1 µM (active)
CC[C@H](C)[C@H]1O[C@]2(C=C[C@@H]1C)C[C@@H]1C[C@@H](C/C=C(\C)[C@@H](O[C@H]3C[C@H](OC)[C@@H](O[C@H]4C[C@H](OC)[C@@H](O)[C@H](C)O4)[C@H](C)O3)[C@@H](C)/C=C/C=C3\CO[C@@H]4[C@H](O)C(C)=C[C@@H](C(=O)O1)[C@]34O)O2	26.6 µM (active) and 6.42 µM (active)
CCN(CC)C(=S)[S-].CCN(CC)C(=S)[S-].[Zn+2]	1.08 µM (active)
Cc1cc(SCc2sc(-c3ccc(C(F)(F)F)c(F)c3)nc2C)ccc1OCC(=O)O	54.5 µM (active)
O=C(CCl)Nc1ccccc1	5.45 µM (active)
O=C(Nc1ccc2[nH]ccc2c1)c1cc2cc(F)ccc2n1Cc1cccc(F)c1	17.2 µM (active)
O=C(CCl)C(Cl)Cl	4.9 µM (active)
CCCCCCCCc1ccc(O)cc1	25.2 µM (active)
O=c1ssc(Cl)c1Cl	3.44 µM (active)

Compound	Potency
CC(=O)[O-].CC(=O)[O-].O.O.[Cd+2]	60.3 µM (active)
O=S(=O)(c1ccc(Cl)cc1)c1ccc(Cl)cc1	52.8 µM (active)
Oc1ccc(C2(c3ccc(O)cc3)CCCCC2)cc1	57.9 µM (active)
Oc1cc(Cl)c(Cl)c(Cl)c1	inactive
COC12CC[C@@]3(C[C@@H]1C(C)(O)C(C)(C)C)[C@H]1Cc4ccc(O)c5c4[C@@]3(CCN1CC1CC1)[C@H]2O5 (some centres undefined)	48.2 µM (active)
CS(=O)(=O)c1ccc(C(=O)C2C(=O)CCCC2=O)c([N+](=O)[O-])c1	45.6 µM (active)
CC(C)(C)C(O)/C(=C\c1ccc(Cl)cc1Cl)n1cncn1 (centres undefined)	18.6 µM (active)
C=CC(=O)OCCCCOC(=O)C=C	27.3 µM (active)
CCCCCCCCCCCCBr	30.6 µM (active)
ClC1=C(Cl)[C@]2(Cl)[C@@H]3[C@@H]4C[C@@H]([C@H]5O[C@@H]45)[C@@H]3[C@@]1(Cl)C2(Cl)Cl	25.8 µM (active)
C1CCC2CCCCC2C1 (centres undefined)	inactive
COc1ccc(N)cc1N	9.99 µM (active) and 7.38 µM (active)
CC(C)C1CCC(Cc2ccc(Cl)cc2)C1(O)Cn1cncn1 (centres undefined)	8.55 µM (active)
Clc1ccc(COC(Cn2ccnc2)c2ccc(Cl)cc2Cl)cc1 (centres undefined)	10.6 µM (active) and 16.1 µM (active) and 10.8 µM (active)
N#CCCC(Br)(C#N)CBr (centres undefined)	7.7 µM (active)
CCOCCOC(C)=O	inactive
CCOc1cc(C(C)(C)C)ccc1C1COC(c2c(F)cccc2F)=N1 (centres undefined)	11.7 µM (active)

Experiment: qHTS assay to identify small molecule antagonists of the androgen receptor (AR) signaling pathway - cell viability counter screen (AID 743033; further: nearly all actives have a fitted effect of over 45% in size)
Settings: AR-bla HEK293 viability, CellTiter-Glo luminescence, 16 h; series mostly up to 58.5 µM

Compound	Potency
Clc1ccc(C(c2ccccc2Cl)C(Cl)(Cl)Cl)cc1 (centres undefined)	inactive
CC(=O)/C=C/c1ccc2c(c1)OCO2	inactive
Oc1ccc(C2(c3ccc(O)cc3)c3ccccc3-c3ccccc32)cc1	54.9 µM (active)
Oc1ccc2ccc3cccc4ccc1c2c34	inactive
C[C@]12CC[C@H]3[C@@H](CCC4=CC(=O)CC[C@@]43C)[C@@H]1CC[C@@H]2O	inactive
CCc1nn(C)c(C(=O)NCc2ccc(C(C)(C)C)cc2)c1Cl	0.195 µM (active)
CC[C@H](C)[C@H]1O[C@]2(C=C[C@@H]1C)C[C@@H]1C[C@@H](C/C=C(\C)[C@@H](O[C@H]3C[C@H](OC)[C@@H](O[C@H]4C[C@H](OC)[C@@H](O)[C@H](C)O4)[C@H](C)O3)[C@@H](C)/C=C/C=C3\CO[C@@H]4[C@H](O)C(C)=C[C@@H](C(=O)O1)[C@]34O)O2	inactive
CCN(CC)C(=S)[S-].CCN(CC)C(=S)[S-].[Zn+2]	0.344 µM (active)
Cc1cc(SCc2sc(-c3ccc(C(F)(F)F)c(F)c3)nc2C)ccc1OCC(=O)O	38.9 µM (active)
O=C(Nc1ccc2[nH]ccc2c1)c1cc2cc(F)ccc2n1Cc1cccc(F)c1	49 µM (active)
O=C(CCl)C(Cl)Cl	6.22 µM (active)
CCCCCCCCCCCCCCC(Br)C(=O)O (centres undefined)	inactive
CC(=O)[O-].CC(=O)[O-].O.O.[Cd+2]	24.2 µM (active)
C1CCC2CCCCC2C1 (centres undefined)	inactive
CC(C)C1CCC(Cc2ccc(Cl)cc2)C1(O)Cn1cncn1 (centres undefined)	38.5 µM (active)
Clc1ccc(COC(Cn2ccnc2)c2ccc(Cl)cc2Cl)cc1 (centres undefined)	40.7 µM (active) and 38.7 µM (active)
CCOCCOC(C)=O	inactive
O=CC(Br)(Br)Br	21.8 µM (active)
CCOc1cc(C(C)(C)C)ccc1C1COC(c2c(F)cccc2F)=N1 (centres undefined)	inactive
